This is a sample that favours compounds with a hit; in the whole collection about 1.5% have one here.
NFkB transloc pot: enhances IL-1B driven NFkB nuclear translocation. HUVEC IL-1B NFkB p65 nuclear translocation imaging. activation, % at 2 µM. 94,000 tested, 0.3% active;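 active = activation above 40%, about the mean plus 3 SD, also judged a hit on visual image review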;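 also: percent activation is computed from the nuclear over cytoplasmic p65 intensity ratio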
TNFa cytotox: HUVEC cytotoxicity counter-screen, TNF alpha stimulated. HUVEC TNFalpha-stimulated, Hoechst cell count, imaging. AID 848. 93,000 tested, 0.17% active. cell count reduction, % at 2 µM;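 active = cell count reduction exceeding the screen mean by over 5 SD, scaled to untreated wells per plate, cut at about 78% in these data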;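 also: cells counted after 24 h of TNF alpha exposure following the 1 h pretreatment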
VCAM1 TNFa inh: reduces TNF alpha induced VCAM1 expression in HUVEC; HUVEC TNFa-induced VCAM-1 immunofluorescence, high-content imaging; inhibition, % at 2 µM; 95,000 tested, 0.48% active; AID 802;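 active = inhibition above the batch mean plus 3 SD, with images confirmed as a hit by eye, cut at about 37% in these data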
IL1B cytotox: HUVEC cytotoxicity counter-screen, IL-1B stimulated. AID 845. HUVEC cell count loss, Hoechst imaging. 94,000 tested, 0.41% active. cell count reduction, % at 2 µM;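 active = cell count reduction more than 3 SD above the screen-wide mean, cut at about 70% in these data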
IL1B NFkB inh: blocks IL-1B driven NFkB nuclear translocation in HUVEC cells; HUVEC IL-1B NFkB p65 nuclear translocation imaging; inhibition, % at 2 µM; 94,000 tested, 0.43% active; AID 796;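 active = inhibition above about 30% together with a positive call from visual inspection of the well image, limit read from the data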;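 also: nuclear over cytoplasmic p65 intensity ratio measured by imaging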
Numbers stand for hits; – = inactive; ? = inconclusive; · = not tested or not shown.

SMILES	NFkB transloc pot	TNFa cytotox	VCAM1 TNFa inh	IL1B cytotox	IL1B NFkB inh
CCOC(=O)c1ccc(NS(=O)C23CC4CC(CC(C4)C2)C3)cc1 (stereo not drawn)	–	–	54	–	–
OCCN=C1CCCc2c1[nH]c1ccc(Br)cc21	–	–	92	–	–
CC(C)(C)c1ccc(C(=O)N2CCC(C(=O)NCc3ccncc3)CC2)cc1	–	–	–	94	100
CCC(=O)N1c2ccc(S(=O)(=O)CCC(=O)NC3CCCC3)cc2CC1C (stereo not drawn)	–	–	–	–	–
CCOC(=O)C1=C(c2ccccc2)Nc2ncnn2C1c1ccc(OC)c(OC)c1OC (stereo not drawn)	–	–	–	–	–
CCN(CC)CCN1C(=O)C(=O)/C(=C(/O)c2cnn(-c3ccccc3)c2C)C1c1cccnc1 (stereo not drawn)	–	–	–	–	–
COc1cc(Cl)ccc1S(=O)(=O)n1nc(C)cc1C	–	–	–	–	–
COc1cc(S(=O)(=O)n2nc(C)cc2C)c(OC)cc1Cl	–	–	–	–	46.1
CCC(=O)NC(O)C(=O)c1ccc(C)cc1 (stereo not drawn)	–	–	–	–	32
Cn1c(CNc2ccccc2)nc2ccccc21	–	–	–	–	–
CC(C)CCN1CC(O)=C(c2nc3ccccc3[nH]2)C1=N	–	–	–	–	–
CCC(C)Nc1nc2c(c(=O)[nH]c(=O)n2C)n1CCC(C)C (stereo not drawn)	–	–	–	–	–
CCCC(=O)Nc1c2c(nn1-c1ccc(C)cc1C)CSC2	–	–	–	83	–
c1ccc(-c2nnc(CSc3nncs3)o2)cc1	–	–	93	–	–
O=C(COc1ccccc1F)NC1CCN(Cc2ccccc2)CC1	–	–	–	–	–
OCCN=C(c1ccccc1)C12CN3CN(CN(C3)C1)C2	?	–	59.9	–	–
c1ccc(Cc2nnc(-c3ccccc3)o2)cc1	–	–	–	–	?
CC(C)C(=O)c1cc2c(cc1NC(=O)c1cccs1)OCCO2	–	–	–	–	32
O=C(c1cccc(F)c1)N1CCN(Cc2ccco2)CC1	40	–	–	–	–
Cc1cc(C)n(-c2nc(NCCCO)c3c4c(sc3n2)CCCC4)n1	–	–	–	–	–
Cc1ccc(C)c2[nH]c(=O)c(CCNC(=O)c3ccc(Br)o3)cc12	–	–	–	–	43
Cc1cc(OCc2ccc(F)cc2)nc(-c2ccccc2O)n1	–	79.8	94.8	–	–
CC(=O)N(c1cccc(Br)c1)C1C=CS(=O)(=O)C1 (stereo not drawn)	–	–	–	–	–
O=C(Nc1nnc(C2CCCO2)s1)c1cccs1 (stereo not drawn)	–	–	–	70	37
CSc1nc2nccc(-c3ccc(-c4ccccc4)cc3)n2n1	–	–	–	–	–
SMILES	NFkB transloc pot	TNFa cytotox	VCAM1 TNFa inh	IL1B cytotox	IL1B NFkB inh
COc1ccc(S(=O)(=O)NC2CC3CCC2C3)cc1Cl (stereo not drawn)	–	–	–	–	–
COc1ccccc1-n1cnc2cc(NCc3ccco3)ccc21	–	–	40	–	–
O=C(c1ccc2snnc2c1)N1CCSCC1	–	84	78	–	–
Cc1cc(OCC(F)(F)C(F)(F)C(F)(F)C(F)F)nc(N)n1	–	–	–	–	–
COc1ccc(-n2sc3c(c2=S)-c2cc(OC)ccc2NC3(C)C)cc1	–	–	–	–	–
Cn1c(CNC(=O)c2ccc(Cl)cc2)nnc1SCC(=O)Nc1sc2c(c1C#N)CCCC2	–	–	–	–	–
CCCn1c(SCC(=O)NCc2ccco2)nnc1C(C)C	–	82	84	–	–
Cn1c(NCc2c[nH]c3ccccc23)nc2ccccc21	–	–	58	–	–
COC(=O)c1cn(C(=O)c2cccs2)c2ccccc12	–	–	–	95	–
CCc1cccc(CC)c1NC(=O)C1SC(=Nc2ccccc2C)C(c2nc3ccccc3s2)=C1N (stereo not drawn)	–	–	59	–	–
Clc1ccc(-c2nnc3sc(-c4ccc(Br)o4)nn23)cc1	–	–	–	–	–
O=[N+]([O-])c1nn(-c2ccc3c(c2)OCCO3)n(O)c1=NCc1ccccc1Cl	92.5	–	–	–	–
CCOC(=O)C1CCCN(Cc2cc(Br)c(OC)cc2OC)C1 (stereo not drawn)	–	–	–	84	98
Cc1ccc(C(=O)NCCc2nnc(SCC(=O)Nc3nc(-c4ccccc4)cs3)n2C)cc1	–	–	–	–	–
Cc1sc(NC(=O)c2ccco2)nc1-c1ccccc1	–	–	–	–	–
O=C1NCCCN1Cc1ccc(F)cc1Cl	–	·	·	–	–
COC(=O)[C@H](C)NC(=O)NC1CCN(Cc2ccccc2)CC1	–	–	–	83	–
O=C(CCn1c(=O)c2ccccc2n(CC(=O)NC2CCCC2)c1=O)NCCc1ccc(Cl)cc1	–	–	–	–	–
Cc1cc(C(=O)NCc2ccc(S(N)(=O)=O)cc2)c(C)o1	–	–	–	–	–
O=C1CCCCN1CCc1c[nH]c2ccccc12	–	–	–	86	–
CSc1nc2nccc(-c3ccc(Oc4ccccc4)cc3)n2n1	–	–	86	–	–
Cc1ccc(S(=O)(=O)CCC(=O)c2ccc(O)cc2O)cc1	–	–	–	–	–
Cc1c(/C(O)=C2/C(=O)C(=O)N(CCN3CCOCC3)C2c2cccnc2)cnn1-c1ccccc1 (stereo not drawn)	60	–	–	–	–
COc1ccc(C(=O)N(Cc2ccccc2)Cc2cc3cc4c(cc3[nH]c2=O)OCCO4)cc1	–	–	–	–	72
COc1ccc(-c2cc(C(F)(F)F)nc(S(=O)(=O)CCC(=O)N3CCOCC3)n2)cc1	–	–	98	–	–
SMILES	NFkB transloc pot	TNFa cytotox	VCAM1 TNFa inh	IL1B cytotox	IL1B NFkB inh
O=C(Nc1ccc(F)cc1F)c1cc2n(n1)C(C(F)(F)F)C1CCCCC1N2 (stereo not drawn)	–	–	–	–	–
CCc1nnc(NC(=O)CSc2nnc(-c3ccccc3O)n2-c2ccc(C)cc2C)s1	–	–	–	–	–
Cc1ccc(OCC(=O)N2CCN(C(=O)CCC3CCCC3)CC2)cc1	–	–	–	–	–
O=C(O)COc1ccc(=O)n(-c2ccccc2)n1	–	–	–	–	–
c1ccc(-c2nnc(-c3cccc(-c4nnc(-c5ccccc5)o4)c3)o2)cc1	–	–	–	–	–
CCOC(=O)NC(NC(=O)OCC)C(=O)c1ccc(F)cc1	–	–	–	–	–
Cc1csc(NC(=O)CSc2nnc(CCNC(=O)c3cccs3)n2C)n1	–	–	–	89	99
CN(C)C(=O)NCc1ccc(S(N)(=O)=O)cc1	–	–	–	87	–
O=C(COC(=O)CNC(=O)C12CC3CC(CC(C3)C1)C2)Nc1ccccc1	–	–	–	–	–
Cc1ccc(-n2nc3c(c2NC(=O)c2ccc4c(c2)OCO4)CSC3)cc1	–	–	–	93	98
CC(=O)c1cc(OC(=O)N2CCOCC2)ccc1OC(=O)N1CCOCC1	–	–	–	–	–
